The panel holds about 83,000 compounds, 20% with a hit somewhere; the sample as a whole holds those more often.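 For each line, cells grew in 96-well plates with the test compound present at a single concentration for 48 hours.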 Active and inactive are the calls of the source. Rule for the calls: active = growth percent below 10; inactive = the rest.
How the values were obtained:
Experiment in all cases: NCI-60 one-dose screen, 48 h (100 = growth as untreated, 0 = no growth, -100 = all killed)
SR leukemia = details: 10 µM unless noted
RPMI-8226 leukemia = details: 10 µM unless noted
OVCAR-8 ovarian = details: 10 µM unless noted
OVCAR-5 ovarian = details: 10 µM unless noted
OVCAR-4 ovarian = details: 10 µM unless noted
SK-OV-3 ovarian = details: 10 µM unless noted
IGROV1 ovarian = details: 10 µM unless noted
OVCAR-3 ovarian = details: 10 µM unless noted
NCI/ADR-RES ovarian = details: 10 µM unless noted
T-47D breast = details: 10 µM unless noted
BT-549 breast = details: 10 µM unless noted
MDA-MB-435 melanoma = details: 10 µM unless noted
SW-620 colon = details: 10 µM unless noted
MCF7 breast = details: 10 µM unless noted
HCT-116 colon = details: 10 µM unless noted
HCC-2998 colon = details: 10 µM
KM12 colon = details: 10 µM unless noted

Measured: growth

NC1(c2ccc(-c3nc4ccn5c(=O)[nH]nc5c4cc3-c3ccccc3)cc2)CCC1
active: SR leukemia -23.4% | SK-OV-3 ovarian 3.19% | T-47D breast -70.4%
inactive: RPMI-8226 leukemia 24.7% | OVCAR-8 ovarian 51.9% | OVCAR-5 ovarian 60.5% | OVCAR-4 ovarian 63.2% | IGROV1 ovarian 12.6% | OVCAR-3 ovarian 39.7% | NCI/ADR-RES ovarian 56.8% | BT-549 breast 17% | MDA-MB-435 melanoma 27% | SW-620 colon 55% | MCF7 breast 12.2% | HCT-116 colon 23.3% | HCC-2998 colon 33.6% | KM12 colon 26.9%

CCN(CCCOc1ccc2c(Nc3cc(CC(=O)Nc4cccc(F)c4)[nH]n3)ncnc2c1)CCOP(=O)(O)O
inactive: SR leukemia 36.3% | RPMI-8226 leukemia 91.5% | OVCAR-8 ovarian 70.2% | OVCAR-5 ovarian 59.3% | OVCAR-4 ovarian 79.9% | SK-OV-3 ovarian 77.1% | IGROV1 ovarian 62.4% | OVCAR-3 ovarian 78.2% | NCI/ADR-RES ovarian 98.3% | T-47D breast 73.6% | BT-549 breast 75.9% | MDA-MB-435 melanoma 69.2% | SW-620 colon 35.8% | MCF7 breast 46.6% | HCT-116 colon 47.5% | HCC-2998 colon 61.4% | KM12 colon 21.4%

CCS(=O)(=O)N1CCN(c2ccc(Nc3ncc(C(N)=O)c(NC4CC4)n3)cc2)CC1
inactive: SR leukemia 48.9% | RPMI-8226 leukemia 62.2% | OVCAR-8 ovarian 89% | OVCAR-5 ovarian 86.7% | OVCAR-4 ovarian 111% | SK-OV-3 ovarian 80.7% | IGROV1 ovarian 77.4% | OVCAR-3 ovarian 90.2% | NCI/ADR-RES ovarian 101% | T-47D breast 99.1% | BT-549 breast 67% | MDA-MB-435 melanoma 68.7% | SW-620 colon 60.1% | MCF7 breast 68.5% | HCT-116 colon 49.2% | HCC-2998 colon 98.3% | KM12 colon 24.5%

Cc1nc2cc(-c3nn(C(C)C)c4ncnc(N)c34)ccc2o1
active: SR leukemia -0.778% | RPMI-8226 leukemia -9.63% | OVCAR-8 ovarian -29.1% | OVCAR-5 ovarian -11.3% | OVCAR-4 ovarian -27.4% | SK-OV-3 ovarian -40.9% | IGROV1 ovarian -39% | OVCAR-3 ovarian 2.45% | NCI/ADR-RES ovarian -22.5% | T-47D breast -39.9% | BT-549 breast -14.5% | MDA-MB-435 melanoma -20.5% | SW-620 colon 2.48% | MCF7 breast -4.42% | HCT-116 colon 7.77% | HCC-2998 colon -8.93% | KM12 colon 0.531%

COc1ccc(-c2ccc3ncc4c(c3c2)n(-c2ccc(N3CCNCC3)c(C(F)(F)F)c2)c(=O)n4C)cn1
active: SR leukemia -34.6% | RPMI-8226 leukemia -46.3% | OVCAR-8 ovarian -62.9% | OVCAR-5 ovarian -80.6% | OVCAR-4 ovarian -76.9% | SK-OV-3 ovarian -83.9% | IGROV1 ovarian -79.4% | OVCAR-3 ovarian -91.1% | NCI/ADR-RES ovarian -70% | T-47D breast -66.9% | BT-549 breast -63.6% | MDA-MB-435 melanoma -88.3% | SW-620 colon -78.4% | MCF7 breast -63% | HCT-116 colon -69.8% | HCC-2998 colon -93.2% | KM12 colon -95.8%

Cc1csc(-c2nnc(Nc3ccc(Oc4ncccc4-c4ccnc(N)n4)cc3)c3ccccc23)c1
inactive: RPMI-8226 leukemia 51.8% | OVCAR-8 ovarian 31% | OVCAR-5 ovarian 51.5% | OVCAR-4 ovarian 60.3% | SK-OV-3 ovarian 53% | IGROV1 ovarian 24.5% | OVCAR-3 ovarian 56% | NCI/ADR-RES ovarian 50% | T-47D breast 30.5% | BT-549 breast 60.4% | MDA-MB-435 melanoma 31.9% | SW-620 colon 20.3% | MCF7 breast 12% | HCT-116 colon 22.1% | HCC-2998 colon 36.1% | KM12 colon 19.2%
active: SR leukemia 3.4%

CS(=O)(=O)CCNCc1ccc(-c2ccc3ncnc(Nc4ccc(OCc5cccc(F)c5)c(Cl)c4)c3c2)o1
inactive: OVCAR-5 ovarian 65.2% | MDA-MB-435 melanoma 31.2% | HCT-116 colon 41.2%
active: SR leukemia 3.31% | RPMI-8226 leukemia -15.4% | OVCAR-8 ovarian -26.5% | OVCAR-4 ovarian -51.2% | SK-OV-3 ovarian -6.37% | IGROV1 ovarian 9.76% | OVCAR-3 ovarian -63.1% | NCI/ADR-RES ovarian 8.75% | T-47D breast -11.9% | BT-549 breast 8.25% | SW-620 colon -56.1% | MCF7 breast -39.3% | HCC-2998 colon -83.6% | KM12 colon -34.9%

COc1cc(Nc2c(C#N)cnc3cc(OCCCN4CCN(C)CC4)c(OC)cc23)c(Cl)cc1Cl
inactive: SR leukemia 31.5% | RPMI-8226 leukemia 59.3% | OVCAR-8 ovarian 42.9% | OVCAR-5 ovarian 22.8% | OVCAR-4 ovarian 56% | SK-OV-3 ovarian 44.3% | OVCAR-3 ovarian 77.9% | NCI/ADR-RES ovarian 78.6% | T-47D breast 59.4% | BT-549 breast 85.2% | MDA-MB-435 melanoma 31.1% | SW-620 colon 37% | MCF7 breast 58.3% | HCT-116 colon 23.3% | HCC-2998 colon 26.9% | KM12 colon 32.9%
active: IGROV1 ovarian 6.33%

CCCCOc1nc2cc(Cl)ccc2cc1/C=C/c1cc(/C=C/c2cc3ccc(Cl)cc3nc2OCCCC)n(-c2ccccc2)n1
inactive: SR leukemia 73% | RPMI-8226 leukemia 111% | OVCAR-8 ovarian 77.8% | OVCAR-5 ovarian 107% | OVCAR-4 ovarian 111% | SK-OV-3 ovarian 51.5% | IGROV1 ovarian 89.3% | OVCAR-3 ovarian 103% | NCI/ADR-RES ovarian 93.2% | T-47D breast 65.7% | BT-549 breast 89.3% | MDA-MB-435 melanoma 112% | SW-620 colon 105% | MCF7 breast 94.5% | HCT-116 colon 85.3% | HCC-2998 colon 102% | KM12 colon 94.9%

O=c1[nH]ccc2c(S(=O)(=O)N3CCCNCC3)cccc12
active: SK-OV-3 ovarian -0.289%
inactive: SR leukemia 83.3% | RPMI-8226 leukemia 106% | OVCAR-8 ovarian 90.4% | OVCAR-5 ovarian 62.9% | OVCAR-4 ovarian 89.5% | IGROV1 ovarian 31.2% | OVCAR-3 ovarian 60.7% | NCI/ADR-RES ovarian 75.4% | T-47D breast 37.7% | BT-549 breast 61.3% | MDA-MB-435 melanoma 88% | SW-620 colon 91.1% | MCF7 breast 85.9% | HCT-116 colon 81.5% | HCC-2998 colon 92.2% | KM12 colon 93.3%

Cc1ccc(-n2nc(C(C)(C)C)cc2NC(=O)NCc2cc(F)ccc2Oc2ccc3c(cnn3CCO)c2)cc1
active: SR leukemia 7.67% | IGROV1 ovarian 8.97% | T-47D breast -3.04% | MDA-MB-435 melanoma 7.09% | MCF7 breast 7.9% | HCT-116 colon 6.75% | KM12 colon 8.7%
inactive: RPMI-8226 leukemia 18.1% | OVCAR-8 ovarian 23.6% | OVCAR-5 ovarian 25.7% | OVCAR-4 ovarian 27.5% | SK-OV-3 ovarian 18.2% | OVCAR-3 ovarian 54.3% | NCI/ADR-RES ovarian 21.3% | BT-549 breast 21.3% | SW-620 colon 25.7% | HCC-2998 colon 19.9%

N#CCNC(=O)c1ccc(-c2ccnc(Nc3ccc(N4CCOCC4)cc3)n2)cc1
active: SR leukemia 6.43% | HCT-116 colon -4.58%
inactive: RPMI-8226 leukemia 27.3% | OVCAR-8 ovarian 24.1% | OVCAR-5 ovarian 29% | OVCAR-4 ovarian 65.8% | SK-OV-3 ovarian 28.7% | IGROV1 ovarian 10.7% | OVCAR-3 ovarian 31.9% | NCI/ADR-RES ovarian 62.7% | T-47D breast 63.5% | BT-549 breast 10.8% | MDA-MB-435 melanoma 42.5% | SW-620 colon 24% | MCF7 breast 15.6% | HCC-2998 colon 30.8% | KM12 colon 16.9%

Cc1c(CN2CCN(C(=O)[C@H](C)O)CC2)sc2c(N3CCOCC3)nc(-c3cnc(N)nc3)nc12
active: SR leukemia -3.28% | RPMI-8226 leukemia 1.84% | OVCAR-8 ovarian -4.51% | OVCAR-5 ovarian -11.6% | OVCAR-4 ovarian -9.47% | SK-OV-3 ovarian -39.1% | IGROV1 ovarian -50.1% | OVCAR-3 ovarian 3.12% | NCI/ADR-RES ovarian 7% | T-47D breast -38% | BT-549 breast -3.06% | MDA-MB-435 melanoma -9.11% | SW-620 colon 7.94% | MCF7 breast 1.68% | HCT-116 colon 5.47% | HCC-2998 colon 0.359% | KM12 colon 6.74%

Cc1ccc(NC(=O)Nc2ccc(Nc3ncnc4sc5c(c34)CCOC5)cc2)cc1Cl
inactive: SR leukemia 89% | RPMI-8226 leukemia 105% | OVCAR-8 ovarian 91.9% | OVCAR-5 ovarian 114% | OVCAR-4 ovarian 121% | SK-OV-3 ovarian 73.4% | IGROV1 ovarian 99.1% | OVCAR-3 ovarian 102% | NCI/ADR-RES ovarian 106% | T-47D breast 58.5% | BT-549 breast 101% | MDA-MB-435 melanoma 103% | SW-620 colon 133% | MCF7 breast 82.8% | HCT-116 colon 101% | HCC-2998 colon 112% | KM12 colon 105%

Cc1ccccc1N1C(c2ccccc2)=NNC12C=CC(=O)C=C2Cl (stereo unspecified)
inactive: SR leukemia 90.6% | RPMI-8226 leukemia 109% | OVCAR-8 ovarian 96.7% | OVCAR-5 ovarian 87.8% | OVCAR-4 ovarian 117% | SK-OV-3 ovarian 90.2% | IGROV1 ovarian 100% | OVCAR-3 ovarian 118% | NCI/ADR-RES ovarian 98.7% | T-47D breast 117% | BT-549 breast 106% | MDA-MB-435 melanoma 112% | SW-620 colon 119% | MCF7 breast 98% | HCT-116 colon 103% | HCC-2998 colon 102% | KM12 colon 110%

CC/C(=C(\c1ccc(OCCN2CCCCCCC2)cc1)c1ccc(OC(=O)C2CCCCC2)cc1)c1ccc(Cl)cc1
inactive: SR leukemia 78.5% | RPMI-8226 leukemia 107% | OVCAR-8 ovarian 100% | OVCAR-5 ovarian 89.9% | OVCAR-4 ovarian 108% | SK-OV-3 ovarian 111% | IGROV1 ovarian 103% | OVCAR-3 ovarian 99.1% | NCI/ADR-RES ovarian 105% | T-47D breast 77.4% | BT-549 breast 116% | MDA-MB-435 melanoma 99.8% | SW-620 colon 95.5% | MCF7 breast 48.5% | HCT-116 colon 87.3% | HCC-2998 colon 109% | KM12 colon 97.1%

O=C(Cc1ccc(/C=C/C(=O)c2ncc[nH]2)cc1)Nc1ccc(Br)cc1
active: SR leukemia 5.06% | RPMI-8226 leukemia -13.3% | OVCAR-8 ovarian 6.77% | IGROV1 ovarian 8.48% | OVCAR-3 ovarian 9.63% | SW-620 colon 2.37% | HCT-116 colon -40.2% | KM12 colon -43.3%
inactive: OVCAR-5 ovarian 18.7% | OVCAR-4 ovarian 46.4% | SK-OV-3 ovarian 70.2% | NCI/ADR-RES ovarian 13.4% | T-47D breast 17.5% | BT-549 breast 20.5% | MDA-MB-435 melanoma 43.5% | MCF7 breast 11.8% | HCC-2998 colon 78.6%

COC(=O)c1ccc2c(C(=Nc3ccc(N(C)C(=O)CN4CCN(C)CC4)cc3)c3ccccc3)c(O)[nH]c2c1
active: SR leukemia 6.5% | KM12 colon 8.95%
inactive: RPMI-8226 leukemia 62.4% | OVCAR-8 ovarian 53.2% | OVCAR-5 ovarian 64.5% | OVCAR-4 ovarian 68.5% | SK-OV-3 ovarian 53.2% | IGROV1 ovarian 33.6% | OVCAR-3 ovarian 91.3% | NCI/ADR-RES ovarian 82.2% | T-47D breast 47.4% | BT-549 breast 55.8% | MDA-MB-435 melanoma 72.6% | SW-620 colon 67.4% | MCF7 breast 33.5% | HCT-116 colon 20.2% | HCC-2998 colon 84.3%
